# Reference: PubChem BioAssay AID651821 (The Scripps Research Institute Molecular Screening Center, 2012)
# Where “and” joins values, the source holds several entries; their conditions need not be identical. Equal entries are not always repeated. In all, about 370,000 compounds went through this assay and about 4,700 (1.3%) were called active. This is one part of a sample in which actives are shown more often than they occur.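 How the source made its calls: active means inhibition above the plate cutoff, the mean of all test compounds on that plate plus 3 SD (cut at about 35% in these data); inactive means the rest.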 A structure can be active in one record and inactive in another.
# Assay: binders of r(CAG) RNA repeats, primary screen, biochemical, fluorescence (AID 651821);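 further: 0% = DMSO alone and 100% = 100 µM mitoxantrone as full dye displacement; higher means more dye released from RNA so lower well fluorescence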
# Details: r(CAG) RNA repeat, TO-PRO-1 dye displacement fluorescence; at 3 µM; stronger effect = higher value
row,Compound,inhibition
1,COc1cc(OC)c(C(=O)NNC(=O)c2ccc(NS(=O)(=O)c3cccs3)cc2)cc1OC,8.73% (inactive)
2,O=S1(=O)c2ccc(N3CCN(Cc4ccccc4F)CC3)cc2Oc2ccccc2CN1Cc1cn(Cc2ccc(Cl)cc2)nn1,12.5% (inactive)
3,O=C1c2cccc3cccc(c23)C(=O)N1CCCCCc1n[nH]c(=S)o1,38.4% (active)
4,COc1ccc(C(=O)C(C)OC(=O)c2cccc(S(=O)(=O)Nc3c(C)n(C)n(-c4ccccc4)c3=O)c2)cc1 (stereo unspecified),7.06% (inactive)
5,NC(c1ccccc1)c1csc(NC(=O)Nc2cccc(C(F)(F)F)c2)n1 (stereo unspecified),42.2% (active)
6,CC(C)(C)n1nc(C2CC2)c(Br)c1NC(=O)c1ccccc1F,2.68% (inactive)
7,O=C(Nc1cc(S(=O)(=O)Nc2ccc(Cl)cc2)ccc1O)c1ccc(F)cc1F,22.4% (inactive)
8,O=S(=O)(Nc1ccc2ccccc2c1)N1CCCCC1,4.05% (inactive)
9,Cc1ccc(CN2CCCCC(NC(=O)C3CCCCC3)C2=O)cc1 (stereo unspecified),-0.58% (inactive)
10,COC(=O)C12C=C3CC(c4ccccc4)=C3C(=O)N1Cc1[nH]c3ccccc3c1C2 (stereo unspecified),7.34% (inactive)
11,O=S1(=O)c2ccc(Br)cc2OC[C@H](Cc2ccccc2)N1Cc1cn(Cc2ccccc2)nn1,9.1% (inactive)
12,CC(C)(C)c1ccc(S(=O)(=O)NCC2CCN(C(=O)C(=O)c3cc4ccccc4o3)CC2)cc1,9.84% (inactive)
13,Cc1ccccc1S(=O)(=O)N1[C@@H](c2cccc(Cl)c2)C(C(=O)O)=CC[C@H]1c1ccc(Cl)cc1,81.4% (active)
14,Cc1ccc(C(=O)O)c(NC=O)c1OCc1ccccc1,0.76% (inactive)
15,Cc1ccc(CSc2nnc(SCC(=O)NN=Cc3cc(Br)ccc3F)s2)cc1,5.78% (inactive)
16,COC(=O)[C@]12C[C@H](CC(=O)NCc3ccccc3)C(=O)N(Cc3ccccc3)C1=C[C@H](COCc1ccccc1)O[C@@H]2C,8.61% (inactive)
17,COC(=O)C1=C(C)N(Cc2cccc(C(F)(F)F)c2)C(=NCc2cccc(C(F)(F)F)c2)NC1c1ccccc1C(F)(F)F (stereo unspecified),1.52% (inactive)
18,O=C(CCCCCN1C(=O)C2C3C=CC(C3)C2C1=O)Nc1ccccn1 (stereo unspecified),1.49% (inactive)
19,COc1ccc(N(CC(=O)Nc2ccc(C)cc2C)S(=O)(=O)c2ccccc2[N+](=O)[O-])c(OC)c1,7.1% (inactive)
20,COc1ccc(F)cc1S(=O)(=O)NCC(c1ccc2c(c1)OCO2)N1CCN(C)CC1 (stereo unspecified),-3.68% (inactive)
21,O=C(CCN1CCCCC1)N=Nc1c(O)[nH]c2ccccc12,4.74% (inactive)
22,O=S(=O)(Nc1ccc(OC(F)(F)F)cc1)c1cccc2nonc12,3.85% (inactive)

row,Compound,inhibition
1,O=C(OC12CCCN(C1)/C(=C/c1cccnc1)C2)C1CCCC1 (stereo unspecified),-0.17% (inactive)
2,CC(=O)Nc1ccc(CN2CCC(Oc3ccc(C(=O)N4CCCC4)cc3)CC2)cc1,-7.88% (inactive)
3,Cc1cccc(C)c1NC(=O)C(c1ccc(C(F)(F)F)cc1)n1c(=O)c(-c2ccco2)nc2ccccc21 (stereo unspecified),34.8% (active)
4,Cc1ccccc1CSc1nnc(-c2ccccc2)c(=O)[nH]1,6.58% (inactive)
5,COc1cc(C(=O)Nn2c(O)c(C3=c4ccccc4=NC3=O)sc2=S)ccc1O,50.1% (active)
6,COc1cc(/C=C2/C(=O)NN(c3cccc(Cl)c3)C2=O)cc(Br)c1O,64% (active)
7,CO/N=C(\C(=O)N[C@@H]1C(=O)N2C(C(=O)O)=C(COC(C)=O)CS[C@H]12)c1csc(N)n1 (stereo in doubt),31% (inactive) and 22.6% (inactive) and 37.5% (active)
8,Cc1ccc(S(=O)(=O)N2[C@@H](c3ccccc3F)C(C(=O)O)=CC[C@H]2c2ccc(Cl)cc2)cc1,60.2% (active)
9,Cc1ccc(CSCC(=O)N(C)CC(=O)Nc2cccc(F)c2)cc1,-1.65% (inactive)
10,O=C(N/N=C/c1ccsc1)c1cc(O)cc(O)c1,9.53% (inactive)
11,O=C(O)C1CC=C(Cl)CC1C(=O)NCc1ccccc1 (stereo unspecified),1.32% (inactive)
12,COC(=O)C1CN(CC(C)C)CCS(=O)(=O)N1Cc1ccc(C)cc1 (stereo unspecified),2.99% (inactive)
13,c1csc(-c2nnc(SCc3nc4ccccc4[nH]3)o2)c1,0.42% (inactive)
14,COc1ccccc1C1CC(=O)n2c(nc(-c3ccccc3)c2-c2ccccc2)S1 (stereo unspecified),9.44% (inactive)
15,CN(Cc1ccc2nsnc2c1)Cc1nc(Cc2cccc(F)c2)no1,-4.71% (inactive)
16,COc1ccc(C(CNC(=O)c2cccc(S(=O)(=O)Nc3ccccc3Cl)c2)N2CCOCC2)cc1 (stereo unspecified),46.8% (active)
17,COc1ccccc1/C=C/C=N/n1c(-c2ccc(Cl)cc2Cl)n[nH]c1=S,36.1% (active)
18,CCN(CC)C(=O)CC[C@H]1CC[C@]2(CCCN(Cc3ccc(Cl)cc3)C2)O1,-2.21% (inactive)
19,COC(=O)[C@@]12CCCCC=C1N(CCc1ccc(Cl)cc1)C(=O)[C@H]2CC(=O)NCc1ccc(OC)c(OC)c1,8.28% (inactive)
20,COc1ccccc1CSc1ncc(-c2ccc([N+](=O)[O-])cc2)[nH]1,6.09% (inactive)
21,CC(=O)OC12CCCN(C1)/C(=C/c1ccncc1)C2 (stereo unspecified),3.52% (inactive)
22,Cc1ccc(S(=O)(=O)NCCCn2ccnc2)cc1C(=O)NC(C)C,-1.64% (inactive)

row,Compound,inhibition
1,C=C1c2c(Cl)ccc(O)c2C(O)=C2C(=O)[C@]3(O)C(O)=C(C(N)=O)C(=O)[C@@H](N(C)C)[C@@H]3[C@@H](O)C12 (stereo partly specified),87.2% (active)
2,Cc1cc(NCCc2c[nH]c3ccccc23)ccc1Oc1cccnc1,7.17% (inactive)
3,C=CCSc1nnc2c(n1)-c1cccc3cccc-2c13,7.81% (inactive)
4,CCOc1ccc(-n2c(O)c(/C=N/Nc3nnc(C)c(=O)[nH]3)c3ccccc3c2=O)cc1,47.2% (active)
5,Clc1ccc(-n2c(SC/C=C/c3ccccc3)nnc2-c2ccco2)cc1,2.56% (inactive)
6,Cc1cc(C)cc(Oc2c(C(F)(F)F)oc3cc(OCC(=O)O)ccc3c2=O)c1,44.4% (active)
7,Cc1ccc(S(=O)(=O)NCCC(c2ccccc2)c2ccccc2)cc1C(=O)O,42.4% (active)
8,CSc1ccc(Oc2cccc3c2S(=O)(=O)N([C@H](C)c2ccccc2)C[C@@H](COCc2ccccc2)O3)cc1C,5.63% (inactive)
9,COc1ccc(Cc2nnc(SCC(=O)Nc3ccc(C)c(Cl)c3)[nH]c2=O)cc1,70.4% (active)
10,CC(=O)Nc1ccc(S(=O)(=O)NCCc2ccccc2)cc1,-3.69% (inactive)
11,O=C(CSc1nnc(COc2ccccc2)n1Cc1ccco1)c1ccc2ccccc2c1,10.1% (inactive)
12,Cc1cccc(NS(=O)(=O)c2ccc(C)c(C(=O)NCC(c3ccccc3)N(C)C)c2)c1 (stereo unspecified),-4.14% (inactive)
13,C[C@H]1CCC/C=C/C(=O)c2c(O)cc(O)cc2CC(=O)O1,6.03% (inactive)
14,COc1ccc(C(=O)c2c(C)oc3cc([N+](=O)[O-])c(O)c([N+](=O)[O-])c23)cc1,24.7% (inactive)
15,COc1cc(NS(=O)(=O)c2ccc(NC(=S)NC(=O)c3ccccc3)cc2)nc(OC)n1,24.5% (inactive)
16,N#Cc1ccc(OC[C@@H](O)CN2CCC(C(O)(c3ccccc3)c3ccccc3)CC2)c(F)c1,-3.22% (inactive)
17,COc1cccc(N(C)C(=O)[C@@H](C)[C@@H](O)c2ccc3ccccc3c2)c1,-1.62% (inactive)
18,CCCc1cc(=O)[nH]c(SCC(=O)N2C(C)CCCC2C)n1 (stereo unspecified),-1.93% (inactive)
19,Cc1ccccc1-n1c(SCC(=O)Nc2cccc3ccccc23)nc(O)cc1=O,42.6% (active)
20,Cc1ccccc1S(=O)(=O)NC(=O)C1(C)CCN1C(=O)Cc1ccc(Cl)cc1Cl (stereo unspecified),32.5% (inactive)
21,Cc1ccccc1C(=O)N1CCC(C(=O)Oc2ccc(C#N)cc2)CC1,-7.52% (inactive)
22,COc1cc(SC#N)ccc1N=Cc1c(C)[nH]n(-c2ccc(C)cc2)c1=O,6.39% (inactive)

row,Compound,inhibition
1,OC(c1ccccc1)(c1ccccc1)C1CCN(CCCOc2ccc(-c3ccsc3)cc2)CC1,9.5% (inactive)
2,COc1ccc(S(=O)(=O)Nc2cc(C)on2)cc1NC(C)=O,3.85% (inactive)
3,N#Cc1c(-c2ccc(Cl)cc2)c2c([nH]c1=S)CCCC2,17.9% (inactive)
4,O=C(O)Cn1cnc2c(NCc3ccccc3)ncnc21,2.28% (inactive)
5,CCC(=O)Nc1ccc2c(c1)C(=O)N(C)[C@@H]1CC[C@@H](CC(=O)NCCc3ccccc3)O[C@H]1CO2,0.85% (inactive)
6,Cc1cccc(C(=O)Nc2c(-c3ccc(F)cc3)nc3ncccn23)c1,0.58% (inactive)
7,Cc1c(C)c2c(OCC(=O)N[C@@H](C(=O)O)c3ccccc3)cc3c(c2oc1=O)CCC(C)(C)O3,41.1% (active)
8,COc1cccc(-c2nn(-c3ccccc3)cc2/C=C(\C#N)C(=O)NCCCn2ccnc2)c1,4.33% (inactive)
9,O=C1CCC2(CCC(c3ccc(Cl)cc3)CC2)N1CCO (stereo unspecified),0.01% (inactive)
10,CC(=O)N1CCc2cc(S(=O)(=O)NCCC(=O)N3CCCC3)ccc21,0.89% (inactive)
11,COCc1c(C(=O)N/N=C(\C)c2ccncc2)nnn1-c1nonc1N,-1.16% (inactive)
12,C=CCN1C(=O)[C@@H](CC(=O)NCCCCc2ccccc2)[C@]2(C(=O)OCC)CCCCC/C=C/12,3.6% (inactive)
13,O=C(NCc1ccccc1)[C@@H]1CCCN1C(=O)[C@@H](NS(=O)(=O)c1ccc(F)cc1F)C1CCCCC1,-1.8% (inactive)
14,O=C1/C(=C/c2ccc(F)cc2)SC(=S)N1NS(=O)(=O)c1ccccc1,55.7% (active)
15,CC1CCN(c2ccc(C(=O)O)cc2NS(=O)(=O)c2ccc(Br)s2)CC1,33% (inactive)
16,COC(=O)C1CN(CCc2ccccc2)CCS(=O)(=O)N1Cc1cccc(Cl)c1 (stereo unspecified),1.15% (inactive)
17,COc1cccc(NC(=O)N(C)C[C@@H]2OCc3cn(nn3)CCCC(=O)N([C@@H](C)CO)C[C@H]2C)c1,1.49% (inactive)
18,O=[N+]([O-])c1cc(Br)c(O)c(/C=N/Nc2nc3ccccc3s2)c1,64.1% (active)
19,O=C(C1CCN(S(=O)(=O)c2ccc(Br)s2)CC1)N1CCN(C2CCCCC2)CC1,-5.64% (inactive)
20,O=C(Nc1cccc(F)c1)N1C2CCC1CC(O)(c1cccnc1)C2 (stereo unspecified),-2.98% (inactive)
